HT1080 IDH1KD tx – kills HT-1080 cells with IDH1 knockdown. Potency, µM (highest dose often 46.1 µM), hits mostly cytotoxic. AID 686971. 360,000 compounds, 2% hits. HT-1080 IDH1 knockdown viability, ATP luminescence, 48 h
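IDH1KD HT-1080 cells, 750/well, RPMI + 5% FBS; compound pinned after 2 h settling; 48 h, 37 °C; CellTiter-Glo luminescence; % activity normalised to DMSO and no-cell wells; curves fitted, classed by r2 and efficacy.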
KB-V1 cytotox – KB-V1 MDR subline cytotoxicity; KB-V1 MDR cells viability, CellTiter-Glo, 72 h; Potency, µM (series often up to 46.1 µM), most hits filed as cytotoxic; 400,000 compounds, 3.4% hits; also: nearly all actives have a fitted effect of over 60% in size
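Following 72 h at 37 degrees C with compound, KB-V1 cell viability was read by CellTiter-Glo luminescence, medium being phenol-red-free DMEM plus 10% FBS; concentration-response parameters came from normalized, curve-fitted qHTS data.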
HT1080NT lethal – kills 2HG-producing HT-1080-NT fibrosarcoma cells; HT-1080-NT fibrosarcoma viability, CellTiter-Glo ATP luminescence, 48 h; Potency, µM (series often up to 46.1 µM), actives largely listed as cytotoxic; 360,000 compounds, 1.6% hits;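 also: NT is the 2HG producing partner of a matched IDH1 knockdown line; nearly all actives have a fitted effect of over 55% in size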
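HT-1080-NT fibrosarcoma cells (2HG-overproducing), 750 cells/well in RPMI with 5% FBS, dosed after 2 h and incubated 48 h at 37C. CellTiter-Glo luminescence normalized to DMSO and no-cell wells; concentration-response curves fitted and classed.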
TDP1 cell CPT – growth inhibition of DT40 Tdp1-/-;hTDP1 cells with camptothecin (screen for TDP1 inhibitors) | chicken DT40 Tdp1-/-;hTDP1 cells + 20 nM CPT, ATP luminescence, 48 h | Potency, µM (highest dose often 46.2 µM), most hits filed as inhibitors | 420,000 compounds, 12% hits | AID 686979; also: nearly all actives have a fitted effect of over 55% in size
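Chicken DT40 Tdp1-/- cells stably complemented with human TDP1 were seeded at 400 cells/well in medium containing 20 nM camptothecin, exposed to pin-transferred compounds, and grown at 37 °C for at least 48 hr. Viability was read as ATP luminescence.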
KB-3-1 tox – KB-3-1 parental cell cytotoxicity; 400,000 compounds, 1.4% hits; KB-3-1 viability, CellTiter-Glo ATP luminescence, 72 h; Potency, µM (top dose mostly 46.1 µM), most hits filed as cytotoxic; also: nearly all actives have a fitted effect of over 60% in size
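Multi-concentration cytotoxicity screen in KB-3-1 cells grown in DMEM lacking phenol red with 10% FBS. After 72 h at 37 °C with compound, ATP-dependent luminescence was recorded.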
DT40 TDP1 no CPT – qHTS for Inhibitors of human tyrosyl-DNA phosphodiesterase 1 (TDP1): qHTS in cells in absence of CPT. AID 686978, 2013. Potency, µM (highest dose often 46.2 µM), most hits filed as inhibitors. DT40 Tdp1-/- hTDP1 cells, no CPT, ATP luminescence, 48 h. 420,000 compounds, 15% hits; also: nearly all actives have a fitted effect of over 55% in size
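Compound effects on proliferation are scored in DT40 Tdp1-/-;hTDP1 cells in the absence of CPT. ATP levels (CellTiter-Glo luminescence) are recorded after a ≥48 hr, 37 °C incubation.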
Hits are given with their value; 0 = inactive; ? = inconclusive; - = not tested or not shown. Sampled rows, rich in hits. Any-hit rate of the full collection: about 19%. Calls follow the shape of the dose curve; as a rule, active = well fitted curve in the direction sought with a large enough effect; inconclusive = small, poorly fitted or top-dose-only effect, or another doubt; inactive = no such curve, though single readings can be large; an effect the other way counts as inactive or inconclusive.

SMILES	HT1080 IDH1KD tx	KB-V1 cytotox	HT1080NT lethal	TDP1 cell CPT	KB-3-1 tox	DT40 TDP1 no CPT
Fc1ccc(CCNc2ncnc3[nH]ncc23)cc1	0	4.1µM	0	?	12µM	16µM
CC1C(=O)N(Cc2cn(Cc3ccco3)nn2)CCS(=O)(=O)N1Cc1ccc(-c2ccc(F)nc2)cc1 (configuration not stated)	0	0	0	0	?	?
O=C(NCc1ccc(F)cc1)c1cc(C2CCCCN2S(=O)(=O)c2ccccc2)on1 (configuration not stated)	0	0	0	?	0	?
COc1ccc(NCc2cc3ccc(OC)cc3n(CC(=O)Nc3cccc(OC)c3)c2=O)cc1	-	0	-	-	0	-
CC(=O)N1c2ccc(S(=O)(=O)N3CCC(C(=O)N4CCCC(C)C4)CC3)cc2CC1C (configuration not stated)	0	0	?	21µM	0	?
CCc1cc2cc3c(cc2nc1SCC(=O)N1CCN(C(=O)c2ccco2)CC1)OCO3	0	?	0	?	0	?
CCN(c1ccccc1)c1nnc(NC(=O)Nc2ccc(C)cc2)s1	-	0	-	13µM	0	16.4µM
CC(C)n1c(SCC(=O)NC2CC2)nnc1C1CC1	0	0	0	0	0	0
Cc1ccc(S(=O)(=O)N2CCc3cc(C(=O)NCCc4ccccc4)ccc32)cc1	-	0	-	?	0	0
COc1cc(CC(=O)Nc2ccc(N3CCOCC3)cc2)cc(OC)c1OC	0	0	0	0	0	0
Cc1ccnc(NC(=S)N2CCN(c3ccc(F)cc3)CC2)c1	-	0	-	-	0	-
COc1ccc(C(=O)Nc2c(C(C)(C)C)nn(C)c2C(C)(C)C)cc1	0	0	0	0	0	0
COC(=O)c1c(C)oc2ccc(N(C(=O)c3ccncc3)S(=O)(=O)c3ccc4ccccc4c3)cc12	?	?	?	23µM	?	15µM
Nc1nc(N)c(N=O)c(OCC2CCCCC2)n1	18.4µM	?	?	11.6µM	0	7.31µM
CC(C)C(=O)Nc1ccc(Oc2ccc3c(c2)C(=O)NC3=O)cc1	0	0	0	0	0	0
COc1cc(NC(=O)c2cccnc2Sc2ccc(Cl)cc2)cc(OC)c1OC	0	5.2µM	0	?	0	?
COCCNc1nc(NCc2cnc(C)cn2)c2sccc2n1	0	0	?	0	0	0
Cc1cccc2cc3c(N)c(C(=O)N4CCOCC4)sc3nc12	?	3.66µM	?	2.06µM	2.91µM	1.64µM
CSc1ccccc1OCc1cc(C(=O)NCCc2nc(C)cc(C)n2)no1	0	0	0	?	0	?
N#C/C(=C\c1ccc(O)c(O)c1)C(=O)NCCCCc1ccccc1	-	-	-	6.68µM	-	8.41µM
CC(=O)c1c(C(C)=O)c(C)n(-c2nc(-c3ccc(C)c(C)c3)c(C)s2)c1C	0	0	0	18µM	0	23µM
CN(Cc1ccccn1)Cc1nc(Cc2ccccc2Cl)no1	0	0	0	0	0	0
NCC(=O)c1c[nH]c2ccccc12	-	0	-	?	0	0
COc1ccc(-c2cc(C)no2)cc1S(=O)(=O)N(C)c1cccc(C)c1	0	0	0	0	0	?
Cc1cccc(C)c1NC(=O)C(c1cc2ccccc2o1)N1CCC(c2ccccc2)CC1 (configuration not stated)	0	21µM	0	16µM	?	15µM
SMILES	HT1080 IDH1KD tx	KB-V1 cytotox	HT1080NT lethal	TDP1 cell CPT	KB-3-1 tox	DT40 TDP1 no CPT
Cc1ccc(S(=O)(=O)N(C)CCCC(=O)Nc2cccc3ccccc23)cc1	0	12µM	?	?	0	?
Cc1nc2ccc(NS(=O)(=O)c3c(F)cccc3F)cc2s1	0	0	?	16µM	0	16µM
CN(CC(=O)Nc1ccc(F)c(F)c1F)C(=O)C1COc2ccccc2O1 (configuration not stated)	0	-	0	0	-	0
O=S(=O)(c1ccccc1C(F)(F)F)N1CCN(c2nc(-c3cccs3)nc3ccccc23)CC1	-	0	-	12.6µM	0	11.2µM
O=C(Nc1ccn(CCCN2CCN(Cc3ccc(F)cc3)CC2)c(=O)n1)OCc1ccccc1	0	0	0	21µM	0	15µM
CC1CC(C)CN(C(=S)NC2CCCCC2)C1 (configuration not stated)	0	0	0	?	0	26µM
O=c1c2ccccc2oc2nc(-c3ccco3)n(Cc3ccccc3)c(=O)c12	0	0	0	?	0	21µM
CCOC(=O)C1=CCC(c2ccc(C)cc2)N(S(=O)(=O)c2ccc(C)cc2)C1 (configuration not stated)	0	0	0	23µM	?	18µM
Cc1c(NC(=O)c2cc(-c3cccs3)nc3ccccc23)c(=O)n(-c2ccccc2)n1C	0	0	0	?	0	20.6µM
CCOC(=O)c1c(C)[nH]c(C(=O)OCC(=O)Nc2cc(C)nn2-c2ccccc2)c1C	0	?	0	?	0	18µM
O=C(CN(c1ccccc1)S(=O)(=O)c1ccccc1[N+](=O)[O-])N1CCCC1	0	0	0	0	?	0
CCOC(=O)c1[nH]c(C)c(CCC(=O)Nc2c(C)cc(C)cc2C)c1C	-	0	-	?	0	21µM
Cc1oc2ccc(OCC(N)=O)cc2c1C(=O)OC(C)C	0	?	0	?	23µM	?
CCOc1ccccc1NC(=O)c1c(NC(=O)c2ccccc2)sc2c1CCCC2	-	0	-	4.11µM	0	?
CCOC(=O)c1c(C)[nH]c(N=Nc2ccccc2Cl)c1C	0	0	0	?	0	?
CC(/C=N/NC(=O)c1cc(-c2ccc(Cl)cc2)nc2ccccc12)=C\c1ccco1	0.82µM	0.92µM	?	2.91µM	1.03µM	3.26µM
CCOC(=O)c1cc(-c2ccccc2)n(CC(=O)N2CCCC2)c1C	0	0	0	0	0	0
CCCN(CCC)CCNC(=O)C1CC(=O)N(c2ccc(OC)cc2)C1c1ccc(OC)cc1 (configuration not stated)	0	0	0	0	0	0
Cc1cccc(C)c1-n1ncc(C(=O)NCCCN2CCC(C)CC2)c1C1CCN(C(=O)OC(C)(C)C)CC1	-	0	-	?	?	21µM
COc1ccccc1CNC(=O)Cn1cccc1C(=O)c1ccccc1	0	0	0	0	0	0
CC(C)c1ccc(CC(=O)N2CCC2(C)C(=O)Nc2cccc(C#N)c2)cc1 (configuration not stated)	0	0	0	?	0	16µM
